ALR inh: human ALR oxidase inhibition via reduced H2O2 | P55789 | inhibition, % (no concentration beside the values) | purified ALR, DTT oxidation, H2O2 HRP-luminol luminescence | AID 485317 | 290,000 tested, 3.8% active;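 active means mean replicate inhibition above about 79%, with every replicate also reaching it, limit read from the data; inconclusive means only one of the two criteria met; inactive means mean below limit and not every replicate reaching it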
eIF4H inh: inhibitors of RNA binding by human eIF4H. inhibition, % at 35 µM. Q15056. 290,000 tested, 0.94% active. eIF4H fluorescence polarization binding assay;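 further: calls also rest on retests at 20 µM and on dose response follow-up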
PABP FP inh: blocks human PABP binding to poly(A) RNA; fluorescence polarization; inhibition, % at 35 µM; 290,000 tested, 1% active; AID 2014;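 further: calls also rest on retests at 20 µM and on dose response follow-up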
Target sequence (P11940 whole entry, looked up): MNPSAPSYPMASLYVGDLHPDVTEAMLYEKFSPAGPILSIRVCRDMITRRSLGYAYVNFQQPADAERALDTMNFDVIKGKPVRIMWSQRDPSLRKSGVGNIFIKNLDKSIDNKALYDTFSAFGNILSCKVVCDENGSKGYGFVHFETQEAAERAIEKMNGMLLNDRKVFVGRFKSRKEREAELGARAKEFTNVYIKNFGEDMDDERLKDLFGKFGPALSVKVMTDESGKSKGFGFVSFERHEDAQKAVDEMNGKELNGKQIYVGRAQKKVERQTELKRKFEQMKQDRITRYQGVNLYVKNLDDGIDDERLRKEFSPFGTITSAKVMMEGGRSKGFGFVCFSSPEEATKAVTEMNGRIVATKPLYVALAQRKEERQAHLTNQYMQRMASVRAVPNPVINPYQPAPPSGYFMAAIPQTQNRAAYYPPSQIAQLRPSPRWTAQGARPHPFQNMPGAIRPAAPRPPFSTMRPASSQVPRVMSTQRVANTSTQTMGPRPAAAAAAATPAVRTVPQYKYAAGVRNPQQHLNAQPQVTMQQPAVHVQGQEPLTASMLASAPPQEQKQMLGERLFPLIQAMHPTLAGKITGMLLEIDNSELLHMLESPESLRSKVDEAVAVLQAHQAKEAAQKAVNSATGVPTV
UBC9 SUMO inh: inhibitors of human SUMOylation (UBC9); inhibition, % at 35 µM; 290,000 tested, 0.36% active; HTRF SUMOylation assay, SAE1/SAE2 + UBC9, in vitro; P63279; in the data active means inhibition above about 50%, passing the limit was not always enough; inconclusive means no clear call, values can overlap the other calls
Efflux pump mplx: inhibitors of Candida antifungal efflux pumps expressed in yeast; inhibition, % at 10 µM; 330,000 tested, 0.44% active; AID 485275; S. cerevisiae Candida pump triplex, Nile Red efflux;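 active means plate passing quality check with inhibition over a set limit, or well fluorescence over plate mean plus 4 SD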;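 further: Nile Red retained in pooled yeast measured as flow cytometry median fluorescence; higher means more Nile Red kept so more efflux inhibition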
PABP1 MLLE inh: blocks PAM2 peptide binding to the PABP1 MLLE domain. inhibition, % at 20 µM. 360,000 tested, 0.36% active. P11940. GST-MLLE / FITC-PAM2 fluorescence polarization; in the data active means inhibition above about 35%, passing the limit was not always enough
Of the large screens only hits and unclear results are named; the others gave an inactive call. The list is not random: actives were taken first. Their share in the collection is about 4.7%. Unless noted, how the calls were made is not given here.

CC(=O)NC1CC2CCCC(C1)N2C(=O)Nc1c(C)cccc1C (stereo not given)	none (no result: ALR inh, eIF4H inh, PABP FP inh, UBC9 SUMO inh, Efflux pump mplx)
Nc1c(NC2CCCCC2)c2ccccc2oc1=O	ALR inh 99.3
Cc1cc(C(=O)CSc2nn3c(=O)c(C(C)(C)C)nnc3s2)c(C)n1C	ALR inh 92, eIF4H inh 38, PABP FP inh 101
O=S(=O)(c1ccccc1)N1CCN(S(=O)(=O)c2ccccc2)C1	none
COc1ccc(Nc2cc(C)c3ccccc3n2)cc1	none (no result: ALR inh)
CCCCC(=O)Nc1ccnc(-c2cccnc2)n1	ALR inh 85
COc1ccccc1C(=O)NC(=S)Nc1ccc(NC(=O)c2ccco2)cc1	none
C/C(=N\Nc1nc2ccccc2[nH]1)c1cc2ccccc2o1	ALR inh inconclusive
O=C(/C=C/c1ccc(O)c(O)c1)O[C@@H]1C[C@](O)(C(=O)O)C[C@@H](O)[C@H]1O	ALR inh 100 (no result: eIF4H inh, PABP FP inh, UBC9 SUMO inh)
CCOC(=O)/C(=C\c1ccc(C)cc1)NC(=O)c1ccccc1	eIF4H inh 78, PABP FP inh 54
Oc1ccc(C=Nc2ccc(N3CCOCC3)cc2)c(O)c1	ALR inh 99
COc1cccc(CN2CCN(Cc3ccco3)CC2)c1	none
Cn1c2ccccc2c2cc(/C=N/NC(=O)c3cc(O)cc(O)c3)ccc21	eIF4H inh 95, PABP FP inh 65
CC(C)(C)OC(=O)NCc1n[nH]c(=S)n1C1CC1	ALR inh 85.6
CCOC(=O)Cc1cc(=O)n2[nH]c(-c3ccc(Cl)cc3)cc2n1	none
Cc1nn(Cc2ccccc2)c2c1C(c1cccnc1)C(C#N)=C(N)O2 (stereo not given)	ALR inh 94.6
Cc1cc(C=O)c(C)n1-c1ccc(N2CCOCC2)c([N+](=O)[O-])c1	eIF4H inh 82, PABP FP inh 70
COC(=O)Nc1ccc(SCC(=O)c2cccc([N+](=O)[O-])c2)cc1	ALR inh 99, PABP1 MLLE inh 42
OCCNCC(O)CN1c2ccccc2Sc2ccccc21 (stereo not given)	ALR inh 99
CC1CCCC(C)N1/N=C/c1ccc(O)cc1 (stereo not given)	ALR inh 94
O=C(CN1CCOc2ccccc21)NC1CC1	ALR inh 87 (no result: eIF4H inh, PABP FP inh, UBC9 SUMO inh)
N#Cc1cc(Cl)c(N2CCOCC2)cc1C#N	none
O=C(c1ccc(NS(=O)(=O)c2ccc3[nH]c(=O)[nH]c3c2)cc1)N1CCN(c2ccccc2O)CC1	ALR inh 98.2 (no result: eIF4H inh, PABP FP inh, UBC9 SUMO inh)
Clc1cc(NCc2cccs2)ccc1N1CCOCC1	ALR inh 97.2
COc1ccccc1/C=C/C(=O)OCC(=O)Nc1c(C)nn(-c2ccccc2)c1C	none (no result: eIF4H inh, PABP FP inh, UBC9 SUMO inh)
CCOc1ccc2c(c1)n([O-])c1c([n+]2=O)CCCC1	PABP1 MLLE inh 43 (no result: ALR inh, Efflux pump mplx)
N#C/C(=C\C=C\c1ccccc1[N+](=O)[O-])C(=O)NC1CCCCC1	ALR inh 98.6, PABP FP inh inconclusive
CCOc1ccccc1C=NNC(=O)C1CC1	none (no result: ALR inh, eIF4H inh, PABP FP inh, UBC9 SUMO inh, Efflux pump mplx)
COc1ccc(C)cc1NC(=O)c1ccc(S(=O)(=O)N2CCCCC2)cc1	none
O=C(N/N=C/c1cccc(O)c1)c1csc2ccccc12	none
O=C(COc1ccc(Cl)cc1Cl)Nn1c(=S)[nH]c2ncccc2c1=O	ALR inh inconclusive, PABP1 MLLE inh 46.3
CCCCn1c(SCC(=O)Nc2ccc(OC)cc2)nc2ccc(N3CCOCC3)cc2c1=O	ALR inh 99
CCC(=O)Nc1ccc(-c2csc(C)n2)cc1	none
COCCn1c(C)cc(/C=C(\C#N)C(=O)OCC(=O)Nc2ccc(S(N)(=O)=O)cc2)c1C	none (no result: ALR inh, eIF4H inh, PABP FP inh, UBC9 SUMO inh, Efflux pump mplx)
CCOC(=O)C1CCCN(C(=O)CNC(=O)c2ccc(Br)o2)C1 (stereo not given)	none (no result: ALR inh, eIF4H inh, PABP FP inh, UBC9 SUMO inh)
CCN(C[C@H]1N[C@@](CC)(C(=O)OC)[C@H]2C(=O)N(Cc3ccccc3)C(=O)[C@@H]12)C(=O)NC(C)C	none (no result: ALR inh, eIF4H inh, PABP FP inh, UBC9 SUMO inh)
Cc1ccc(C(=O)NC(=S)Nc2c(C)ccc3nsnc23)cc1	none
Cc1cc(Nc2ccc3c(c2)OCCO3)c2ccccc2n1	none (no result: ALR inh)
N/C(=N\N=C\c1ccc(O)cc1)c1nonc1N	ALR inh 98.9
CC(C)Cc1nnc(NC(=O)C2CCCN(C(=O)c3ccc(Cl)cc3)C2)s1 (stereo not given)	none (no result: ALR inh, eIF4H inh, PABP FP inh, UBC9 SUMO inh, Efflux pump mplx)
Fc1cccc(F)c1/C=C/c1ccc2ccccc2n1	none
CN1CCSc2ccc(C(=O)NCc3cccc(F)c3)cc21	ALR inh 92.3
Cc1cc(S(=O)(=O)c2ccc([N+](=O)[O-])cn2)ccc1Br	none (no result: eIF4H inh, PABP FP inh, UBC9 SUMO inh)
